Hits are enriched below; roughly 2.6% of the tested compounds scored in any of these assays.
PABP FP inh: blocks human PABP binding to poly(A) RNA; fluorescence polarization; 1% of 290,000 active; inhibition, % at 35 µM; AID 2014;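 note: calls also rest on retests at 20 µM and on dose response follow-up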
PABP1 MLLE inh: blocks PAM2 peptide binding to the PABP1 MLLE domain; GST-MLLE / FITC-PAM2 fluorescence polarization; 0.36% of 360,000 active; inhibition, % at 20 µM; AID 588489; in the data active = inhibition above about 35%, passing the limit was not always enough
CRFBP-R2 block: antagonists of CRF-binding protein/CRF-R2 receptor complex; HEK293 CRF-R2/CRF-BP, CRF-induced calcium fluorescence; inhibition, % at 11.8 µM; 0.59% of 350,000 active; AID 588475;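 active = inhibition of the ligand-induced calcium signal above about 50% at the single tested concentration, limit read from the data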
eIF4H FP inh: inhibitors of RNA binding by human eIF4H; 0.94% of 290,000 active; inhibition, % at 35 µM; AID 2012; eIF4H fluorescence polarization binding assay; Q15056;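 note: calls also rest on retests at 20 µM and on dose response follow-up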
PHOSPHO1 inh: inhibitors of human PHOSPHO1 phosphatase; recombinant PHOSPHO1, absorbance phosphatase assay; inhibition, % at 13.3 µM; 1.1% of 290,000 active; AID 1565; in the data active = inhibition above about 60%
Target sequence (Q8TCT1 whole entry, looked up): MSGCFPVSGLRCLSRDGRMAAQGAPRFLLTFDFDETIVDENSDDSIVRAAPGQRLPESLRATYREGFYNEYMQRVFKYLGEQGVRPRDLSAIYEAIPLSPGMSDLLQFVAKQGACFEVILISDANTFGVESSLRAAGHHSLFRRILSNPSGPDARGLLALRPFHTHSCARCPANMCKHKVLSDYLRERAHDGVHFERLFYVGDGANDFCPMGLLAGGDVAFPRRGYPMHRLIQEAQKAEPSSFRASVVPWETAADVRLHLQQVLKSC
A number is an active result; 0 = inactive; ? = inconclusive; - = no result given; + = active, no number. Unless noted, the rule behind the calls is not given here.

SMILES	PABP FP inh	PABP1 MLLE inh	CRFBP-R2 block	eIF4H FP inh	PHOSPHO1 inh
Cc1ccsc1C(=O)OCc1csc(-c2ccccc2)n1	0	0	0	0	0
Cc1ccc(-c2cc(C(=O)N/N=C/c3ccco3)n[nH]2)s1	+	0	0	94	0
Cc1noc(C)c1S(=O)(=O)N(C)C[C@@H]1OCc2cnnn2CCCC(=O)N([C@H](C)CO)C[C@@H]1C	-	0	0	-	-
Cc1ccccc1S(=O)(=O)Cc1ccc(C(=O)NC2CCCCC2)o1	0	0	0	0	65
Cc1nc2ccccc2n1CC(=O)OCC(=O)NC1CC1	0	0	0	0	0
Cc1ccc(S(=O)(=O)C(C#N)c2nc3ccccc3nc2N2CCN(C)CC2)cc1C (centres undefined)	119	0	0	122	0
C=CCC[C@H](Cc1ccc(F)cc1)C(=O)OC[C@H](Cc1c[nH]c2ccccc12)NC(=O)[C@@H](CC=C)CC(=O)N[C@H](CO)Cc1ccccc1	-	0	0	-	-
CC(O)CNc1nc2sc3c(c2c(=O)n1Cc1ccco1)CCCCC3 (centres undefined)	0	0	0	0	0
CC(C)NC(=O)C1CCN(Cc2cccc(Oc3ccccc3)c2)CC1	69	0	0	90	0
Cc1ccc2c(Cl)cc(Cl)c(OCC(=O)NCc3ccco3)c2n1	62	-	-	98	0
O=C(c1cc2cc([N+](=O)[O-])ccc2oc1=O)n1cccn1	2.3	0	0	0	0
Brc1cccc(C2Nc3cccc4cccc(c34)N2)c1	0	0	0	0	-
CC(=NCc1ccncc1)C1=C(O)c2ccccc2C1=O	0	-	-	0	64
NC(=O)N/N=C/c1sc(=O)n(-c2ccccc2)c1Cl	0	0	0	0	0
CCOc1ccc(NC(=O)[C@@H](NC(=O)OCc2ccccc2)[C@@H](C)CC)cc1	0	0	0	0	0
COc1cc(C(=S)N2CCN(c3cccc(Cl)c3)CC2)ccc1O	0	0	0	0	0
CCOC(=O)c1cnc(SCC(=O)Nc2sc(C)c(C)c2C#N)nc1N	0	0	0	0	92
Nn1c(SCC(=O)Nc2ccc3c(c2)OCCO3)nnc1C(F)(F)F	0	0	0	0	91
Cc1ccccc1Cn1c(C)cc(C)c(C#N)c1=O	92.6	0	0	+	0
O=C(NNC(=S)NC(=O)c1ccco1)c1ccc(F)cc1	0	0	0	0	0
Cc1ccc(S(=O)(=O)NC2=NCN(C3CCN(Cc4ccccc4)CC3)CN2)cc1	0	0	109	0	0
C=CCN(c1ccccc1)S(=O)(=O)c1cccc(C(=O)OCC(=O)NCCOC)c1	0	0	55	0	0
Oc1ccc(C(=S)N2CCCC2)cc1	0	0	0	0	0
O=C(O)CNC(=O)/C(=C/c1ccco1)NC(=O)/C=C/c1ccccc1	+	0	0	53	0
COc1ccc(CN2C(=O)C(CC(=O)NCc3cccc4ccccc34)CC(C(=O)N(C(C)C)C(C)C)=C2C)cc1 (centres undefined)	-	0	-	-	-
SMILES	PABP FP inh	PABP1 MLLE inh	CRFBP-R2 block	eIF4H FP inh	PHOSPHO1 inh
c1ccc(Cn2ccc(-c3cnc(-c4ccccc4)s3)n2)cc1	0	0	0	93	0
CSc1nnc(-c2ccccc2N=Cc2c(C)[nH]n(-c3ccc4ccccc4c3)c2=O)c(=O)[nH]1	0	0	0	0	0
CC1CCCCN1C(=S)Nc1ccc(S(=O)(=O)N2CCCCC2)cc1 (centres undefined)	-	0	0	-	-
C1CC2CN(c3nc4nonc4nc3N3CCSCC3)CCN2C1 (centres undefined)	0	52	0	0	0
CC(C)OCCCNc1ncnc2c1nc1n2CCCC1	81.4	0	0	93.5	0
O=C1N/C(=C/c2cccn2-c2ccccc2)C(=O)N1Cc1ccc(F)cc1	54	0	0	+	0
COc1ccccc1Nc1nc(N)nc(CSC(=S)N2CC(C)CC(C)C2)n1 (centres undefined)	0	0	53	0	0
CCOC(=O)N1CCC(N2C(=O)c3ccccc3C2=O)CC1	0	0	0	0	99.1
CN(Cc1ccccc1)C(=O)Cn1nnc(-c2ccccc2)c1COc1ccccc1	-	0	-	-	-
Cc1ccc(SCC(=O)c2ccc(CC(=O)O)s2)cc1	0	0	0	74	0
CCCC1=C(C(=O)OCC)C(c2ccc(OC)c(CSc3ccccn3)c2)C(C#N)=C(N)O1 (centres undefined)	0	0	0	0	0
CC1(O)CC(c2ccc(Cl)cc2)=NN1C(=O)c1ccc([N+](=O)[O-])cc1 (centres undefined)	0	0	100	0	0
O=[N+]([O-])c1ccc(Sc2ccccc2)nc1	0	0	54	0	0
Clc1cccc(C2Nc3cccc4cccc(c34)N2)c1	40	0	0	53	0
CCCN1CNC(=S)N(Cc2ccccc2)C1	0	0	0	0	0
NC(CO)C(=O)NNCc1ccc(O)c(O)c1O (centres undefined)	8.4	48	0	97	0
N#C/C(=C(/O)COC(=O)c1ccccc1O)c1nc2ccccc2s1	20	0	0	0	0
CCCCC(=O)NNC(=S)NC(=O)c1cccc([N+](=O)[O-])c1	0	0	0	0	93.6
Cc1ccc(C(=O)OCC(=O)NCc2ccco2)cc1	0	0	0	0	0
CC(C)Oc1ccc(C(=O)NNC(=O)c2ccccc2C(=O)O)cc1	0	0	0	0	0
CCOc1ccccc1N(C)C(=O)Cn1ncc2c([nH]c3ccccc32)c1=O	0	0	94	0	0
Cc1ccc(C2CC(=O)N3CN(c4ccc(Br)cc4)CSC3=C2C#N)o1 (centres undefined)	92	0	0	41	93
O=C(N/N=C(\CC(=O)c1cccs1)C(F)(F)F)c1ccncc1	0	0	0	0	0
Cc1ccc(S(=O)(=O)NC2=NCN(Cc3ccccc3)CN2)cc1	0	0	0	0	0
NS(=O)(=O)c1ccc(NCc2cnc3ccccc3n2)cc1	-	0	0	-	-
SMILES	PABP FP inh	PABP1 MLLE inh	CRFBP-R2 block	eIF4H FP inh	PHOSPHO1 inh
COc1ccccc1NS(=O)(=O)c1cc(C(=O)N2CCCC2)ccc1F	-	0	79	-	-
CC(=O)Nc1ccc2c3c(cccc13)C(=O)N(c1ccccc1)C2=O	0	0	0	0	0
N#Cc1c(SCC(=O)Nc2nc3ccccc3s2)sc2c(O)cc(=O)[nH]c12	-	0	0	-	-
CCOC(=O)c1cc(-c2ccccc2)sc1NC(=O)C(C)N1C(=O)NC(C)(c2ccc(Cl)cc2)C1=O (centres undefined)	71	0	0	+	0
CCCSC1=N/C(=C\C=C\c2ccco2)C(=O)S1	100.7	0	0	93.8	89.7
O=[N+]([O-])c1ccc(Cl)c(C2Nc3cccc4cccc(c34)N2)c1	60	0	0	97	0
CCCCN1C[C@H](CSC)[C@@H](CC(=O)Nc2ccc(Br)cc2)C1=O	-	0	0	-	-
OC(c1cccc(CN2CCCCC2)c1)c1ncc(-c2cccc3ccccc23)[nH]1 (centres undefined)	-	0	-	-	-
CC1(C(=O)NS(=O)(=O)c2ccc(Br)cc2)CCN1C(=O)CCc1cccs1 (centres undefined)	-	0	-	-	-
Cc1ccc(-c2ccc(SCC(=O)NCC3CCCO3)nn2)cc1 (centres undefined)	0	0	83.4	0	0

High-throughput results (PubChem)
